Data reported in paper PMC7819943, “Rice protein-binding microarrays: a tool to detect cis-acting elements near promoter regions in rice”.
In all, about 39,000 sequences were measured (“fluorescence intensity (a.u.)”: median about 4,300, highest 2% from about 39,000 on). The list comes from a sample in which the highest values are over-represented; it also holds similar and randomly drawn sequences.

Each sequence was assayed against T1, OsSMF1 (Oryza sativa, UniProt Q6ZLB0 1-436) (assay: protein-binding microarray (RPBM); PBS, 2% BSA, 51.3 ng/ul salmon testes DNA, 50 uM zinc acetate, 200 nM TF, 25 C, 1 h; high values mean tight binding). Conditions: protein: recombinant; tags: N-terminal polyhistidine and DsRed monomer fusion (pET32a); chain copies: 2; label: CyDye5-dUTP incorporated in the synthesized complementary strand; 3' TTTTT single-stranded linker to array surface; dsDNA, one strand shown.
T1 sequence: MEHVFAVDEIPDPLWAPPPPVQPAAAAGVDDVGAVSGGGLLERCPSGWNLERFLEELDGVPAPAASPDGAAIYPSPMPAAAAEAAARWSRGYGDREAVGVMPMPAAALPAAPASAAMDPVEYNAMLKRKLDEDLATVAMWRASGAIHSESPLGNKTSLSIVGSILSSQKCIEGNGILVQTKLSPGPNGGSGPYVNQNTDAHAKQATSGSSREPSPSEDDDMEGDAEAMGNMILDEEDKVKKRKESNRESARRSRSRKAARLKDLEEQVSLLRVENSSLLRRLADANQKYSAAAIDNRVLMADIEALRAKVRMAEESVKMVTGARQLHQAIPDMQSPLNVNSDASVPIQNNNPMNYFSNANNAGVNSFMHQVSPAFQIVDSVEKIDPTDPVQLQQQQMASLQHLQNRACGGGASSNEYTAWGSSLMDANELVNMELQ
Summary of the method: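 The binding signal is fluorescence intensity per feature, in arbitrary units, read on an Axon 4000B scanner. Polyhistidine- and DsRed-tagged transcription factors (N-terminal fusions) from E. coli BL21-CodonPlus were purified on Ni–NTA and applied at 200 nM for 1 h at 25 °C to a double-stranded, BSA-blocked custom Agilent array in buffer with 50 µM zinc acetate.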

First: GGGCGCACCTACAGCACCAAGTGTAACCAGAGCTTACACACGGAGTCACCTAGTGCAG
Second: CCTCCATCTATGTCCTGCTGTCCAACATCTACGCGGATGCCGGAGTCACCTAGTGCAG
The binding signal of the first is lower: 3420 fluorescence intensity (a.u.) for the first, 3820 fluorescence intensity (a.u.) for the second.

First: GCTAGCACTCGCCTCCCTCTGCGCCCACGCCACGCTGTGGCGGAGTCACCTAGTGCAG
Second: CTCTCTCCTCGTCTTCCTCGCGCTGACTCTTCTCCTCCTCCGGAGTCACCTAGTGCAG
The binding signal of the first is higher: 4110 fluorescence intensity (a.u.) for the first, 3180 fluorescence intensity (a.u.) for the second.

Compared with “AATTCCTCTCTCTCTCTCCCCTCCCATGGCGTCACTGTCGCGGAGTCACCTAGTGCAG”, “CGTGCACGTGTTCACCGGAGGTGCTCGTCAGCAAAGCAGGCGGAGTCACCTAGTGCAG” is lower in binding signal: 6120 fluorescence intensity (a.u.) for the first, 6000 fluorescence intensity (a.u.) for the second.

Going from “GACGCATGCACGCCGCCACGTCGCGCGCCATGGCCACCCCCGGAGTCACCTAGTGCAG” to “TTCTCCTCGGCCTCCATGTGCACGTCCATGTGGCGCATGGCGGAGTCACCTAGTGCAG”, the binding signal falls from 9700 fluorescence intensity (a.u.) to 4220 fluorescence intensity (a.u.).

Going from “ACGTTCCACTCGCGCGCCTCCACGTCAGCACCCACTGTGGCGGAGTCACCTAGTGCAG” to “TGACCGGCGCAGCTCGCGCCACGTCACCCGCACGCGCCGCCGGAGTCACCTAGTGCAG”, the binding signal falls from 42300 fluorescence intensity (a.u.) to 8600 fluorescence intensity (a.u.).

Compared with “TTCACTCGAGGAGGCGGCGGAGGCAGTCCACGTCAGCAACCGGAGTCACCTAGTGCAG”, “ATGGCGCGCCGCCACGTCACCCCGACTCGCCACGTCAGCACGGAGTCACCTAGTGCAG” is higher in binding signal: 39000 fluorescence intensity (a.u.) for the first, 65500 fluorescence intensity (a.u.) for the second.

First: CTTCACCGGCGGCGAGGAGCACGTCACCGGCGGCGAGCACCGGAGTCACCTAGTGCAG
Second: TTCTCTCCGTCTTCCTCCAGCACTGAATTTGTCGCTGGCGCGGAGTCACCTAGTGCAG
The binding signal of the first is lower: 4120 fluorescence intensity (a.u.) for the first, 64900 fluorescence intensity (a.u.) for the second.

Going from “GCCTGTAGCCTGGTGGTTACAAGAGCCTCAGTAGCACCTGCGGAGTCACCTAGTGCAG” to “CAACGGCTATGAGCTGTCACACACTCACAGTAGTACTCCGCGGAGTCACCTAGTGCAG”, the binding signal rises from 3250 fluorescence intensity (a.u.) to 3850 fluorescence intensity (a.u.).

First: ATAAATAGAATGCTGACTGGACTGCCACGCGTACGCCATGCGGAGTCACCTAGTGCAG
Second: ACGTGCTCAGTCATCATCCTCATGGCCGTTCCTTGCCGAACGGAGTCACCTAGTGCAG
The binding signal of the first is higher: 22000 fluorescence intensity (a.u.) for the first, 6930 fluorescence intensity (a.u.) for the second.

Compared with “TGATCAAAGGGTTTTACTAAAGGAGTTATGGTCTAATTTTCGGAGTCACCTAGTGCAG”, “GCTTTGGAACTCCTTTAGATTATAATCCAACTCAATTCAACGGAGTCACCTAGTGCAG” is lower in binding signal: 64900 fluorescence intensity (a.u.) for the first, 4590 fluorescence intensity (a.u.) for the second.

First: TCTGTACCAAACTCAATTTTAGAATTCAGAGATCCAATAACGGAGTCACCTAGTGCAG
Second: TTCATAAAACTCCACCTGATCCGAATTACTCTACCAATAACGGAGTCACCTAGTGCAG
The binding signal of the first is higher: 40000 fluorescence intensity (a.u.) for the first, 4490 fluorescence intensity (a.u.) for the second.

Going from “CAATTCCGACGAAATCCGGTCGGATTTCACGAAATTTCGACGGAGTCACCTAGTGCAG” to “GATAAATATAGGAATGTTTATAATACTAAATTAATTTAATCGGAGTCACCTAGTGCAG”, the binding signal rises from 20600 fluorescence intensity (a.u.) to 28300 fluorescence intensity (a.u.).

Compared with “CGATTTACTTCAAATTTTAGAGGATCAGATCCGACGAAATCGGAGTCACCTAGTGCAG”, “TCAAAGGGTTTCATAAATTTTATGTATATTTTACAAGATTCGGAGTCACCTAGTGCAG” is lower in binding signal: 42900 fluorescence intensity (a.u.) for the first, 5540 fluorescence intensity (a.u.) for the second.

Compared with “CAGAAGGATATATGTTTTATAATTTATTCAAATACTAGATCGGAGTCACCTAGTGCAG”, “GAGGACAGATCAAATGATTTTAATGACGAAACATGTGCTTCGGAGTCACCTAGTGCAG” is lower in binding signal: 41400 fluorescence intensity (a.u.) for the first, 4096 fluorescence intensity (a.u.) for the second.

First: ATTTTGGTCAAATTTAAACTAATCTAAGTTTGACTAATTTCGGAGTCACCTAGTGCAG
Second: GTAATAATAGATTATATTCAATTAATTAATTATTTATTATCGGAGTCACCTAGTGCAG
The binding signal of the first is lower: 8280 fluorescence intensity (a.u.) for the first, 17400 fluorescence intensity (a.u.) for the second.
